In the library only some 1.4% were active in any assay of this set; here they are far more common.
GLD-1 RNA inh = GLD-1-TGE RNA interaction inhibition (C. elegans). inhibition, % at 5.96 µM. purified GLD-1 + fluorescein TGE RNA, fluorescence polarization. AID 2280. 0.44% of 320,000 active;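 active means percent inhibition above a per-plate cutoff, the plate mean of test compounds plus 3 SD, cut at about 30% in these data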
MEX-5 binding = C. elegans MEX-5 TCR-2 RNA binding activity; Q9XUB2; MEX-5/FITC-TCR2 RNA binding, fluorescence polarization; hits give low values; activity score (negative = inhibition of binding), % at 10 µM; 0.38% of 300,000 active; AID 1832;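 active means inhibition past about -25% in most replicates, and total fluorescence under double the plate's negative control median, limit read from the data; inconclusive means replicates evenly split on the limit, or fluorescence at least double controls; inactive means too little inhibition in most replicates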
MCL1-BIM inh = disrupts human MCL1 binding to BIM-BH3 peptide; Q07820; GST-MCL1 / FITC-Bim-BH3 fluorescence polarization; inhibition, % at 10.9 µM; 0.68% of 320,000 active; AID 2057;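 active means inhibition above the mean inhibition of all tested compounds plus 3 SD, set per campaign, cut at about 40% in these data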;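 further: higher means more loss of mP so more displacement of Bim peptide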
eLon inh = inhibits E. coli Lon protease; P0A9M0; purified E. coli Lon protease, fluorescence polarization; inhibition, % at 7.94 µM; 0.42% of 360,000 active; AID 602123; in the data active means inhibition above about 13%, passing the limit was not always enough
Bcl-xL primary = Bcl-xL (human) inhibition | Q07817 | GST-Bcl-xL / FITC-Bim BH3 peptide fluorescence polarization | inhibition, % at 10.9 µM | 0.7% of 320,000 active | AID 2129;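 active means inhibition above the mean of all tested compounds plus 3 SD, cutoff set per campaign, cut at about 30% in these data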;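 further: inhibitors lower millipolarization by displacing the labeled peptide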
Target sequence (Q07817 whole entry, looked up): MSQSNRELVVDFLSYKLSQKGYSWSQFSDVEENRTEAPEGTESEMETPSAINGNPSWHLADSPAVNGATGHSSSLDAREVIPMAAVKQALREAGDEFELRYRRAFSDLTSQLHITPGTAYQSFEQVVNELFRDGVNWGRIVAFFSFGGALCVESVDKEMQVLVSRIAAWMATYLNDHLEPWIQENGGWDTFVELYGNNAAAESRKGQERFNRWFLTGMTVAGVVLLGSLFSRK
BCLXL inh confirm = Bcl-xL (human) inhibition, MCL1 counter-screen confirmation; 54% of 1,700 active; GST-Bcl-xL / FITC-Bim BH3 peptide FP binding; inhibition, % at 10.9 µM; shares compounds with MCL1-BIM inh;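 active means inhibition above a cutoff equal to the mean inhibition of all tested compounds plus 3 SD, cut at about 30% in these data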
MCL1 BIM confirm = confirmation of human MCL1 and BIM-BH3 interaction inhibitors; shares compounds with MCL1-BIM inh; GST-MCL1 / FITC-Bim-BH3 fluorescence polarization; inhibition, % at 10.9 µM; 61% of 1,700 active;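 active means inhibition above the average of all tested compounds plus 3 SD, cut at about 40% in these data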
A number is an active result.

Results for O=C(OCC(=O)N1CCCC1)c1c2c(nc3ccccc13)CCCCC2 ?
GLD-1 RNA inh: inactive; MEX-5 binding: inactive; MCL1-BIM inh: inactive; eLon inh: inactive; Bcl-xL primary: inactive

How did O=C1CCNc2c(Cl)cccc21 do in these assays?
GLD-1 RNA inh: inactive; MEX-5 binding: inactive; MCL1-BIM inh: inactive; eLon inh: inactive; Bcl-xL primary: inactive

How did O=C1NC(=O)C(c2ccccc2[N+](=O)[O-])=C1Nc1ccc(O)c(Cl)c1 do in these assays?
GLD-1 RNA inh: inactive; MEX-5 binding: inactive; MCL1-BIM inh: 50; eLon inh: inactive; Bcl-xL primary: inactive; BCLXL inh confirm: inactive; MCL1 BIM confirm: inactive

How did COc1ccc(NC(=O)/C=C/c2cccc(F)c2)cn1 do in these assays?
GLD-1 RNA inh: 47; MEX-5 binding: inactive; MCL1-BIM inh: 75; eLon inh: inactive; Bcl-xL primary: 75; BCLXL inh confirm: 54; MCL1 BIM confirm: 68

How did O=C(CCN1C(=O)/C(=C\c2ccco2)SC1=S)Nc1ccc(C(=O)O)c(O)c1 do in these assays?
GLD-1 RNA inh: inactive; MEX-5 binding: inconclusive; MCL1-BIM inh: 64; eLon inh: inactive; Bcl-xL primary: 31; BCLXL inh confirm: inactive; MCL1 BIM confirm: inactive

Results for CC(=O)OCCNc1cc(N2CCN(C)CC2)c2noc3c2c1C(=O)c1ccccc1-3 ?
eLon inh: inactive

How did COc1cc(N)c(Cc2nccc3cc(OC)c(OC)cc23)cc1OC do in these assays?
GLD-1 RNA inh: inactive; MEX-5 binding: inactive; MCL1-BIM inh: 121; eLon inh: inactive; Bcl-xL primary: 115; BCLXL inh confirm: inactive; MCL1 BIM confirm: inactive

Results for CC(=O)c1c2c3c(cccc3n(C)c1=O)C(=O)c1ccccc1-2 ?
GLD-1 RNA inh: 67; MEX-5 binding: inactive; MCL1-BIM inh: 96; Bcl-xL primary: 85; BCLXL inh confirm: 129; MCL1 BIM confirm: 152

Results for COCCN(C(=O)c1cccc(OC)c1)c1nnc(-c2ccncc2)s1 ?
GLD-1 RNA inh: inactive; MEX-5 binding: inactive; MCL1-BIM inh: inactive; eLon inh: inactive; Bcl-xL primary: inactive

What do the screens show for `COc1ccc(N/C(=C(/C(Cl)=C(Cl)Cl)[N+](=O)[O-])n2nnc3ccccc32)cc1OC`?
GLD-1 RNA inh: 37.2; MEX-5 binding: inactive; MCL1-BIM inh: 104.2; Bcl-xL primary: 97.0; BCLXL inh confirm: inactive; MCL1 BIM confirm: inactive

What do the screens show for `COc1nnc(-c2ccc(C)cc2)c2ccccc12`?
MEX-5 binding: inactive; eLon inh: inactive

How did COc1ccc(N2CCN(C3CCCCC3NS(=O)(=O)c3ccc(Cl)cc3)CC2)cc1 (configuration not stated) do in these assays?
GLD-1 RNA inh: inactive; MEX-5 binding: inactive; MCL1-BIM inh: inactive; eLon inh: inactive; Bcl-xL primary: inactive

What do the screens show for `Cc1cc(=O)c2c([nH]1)c(C)cc1[nH]c(C)c(C)c12`?
GLD-1 RNA inh: 68; MCL1-BIM inh: 100; eLon inh: inactive; Bcl-xL primary: 101; BCLXL inh confirm: inactive; MCL1 BIM confirm: inactive

What do the screens show for `NC(=O)c1nsc(C(=O)N(Cc2cccnc2)C(C(=O)NC2CCCCC2)c2ccc(F)cc2)c1N` (configuration not stated)?
GLD-1 RNA inh: inactive; MEX-5 binding: inactive; MCL1-BIM inh: inactive; eLon inh: inactive; Bcl-xL primary: inactive

What do the screens show for `COc1ccc(NC(=O)c2ccco2)cn1`?
GLD-1 RNA inh: 60; MEX-5 binding: inactive; MCL1-BIM inh: 75; eLon inh: inactive; Bcl-xL primary: 70; BCLXL inh confirm: 64; MCL1 BIM confirm: 86

How did CCN(C(=O)C(C)N1C(=O)/C(=C/c2ccco2)SC1=S)C1CCS(=O)(=O)C1 (configuration not stated) do in these assays?
GLD-1 RNA inh: inactive; MEX-5 binding: inactive; MCL1-BIM inh: 59; eLon inh: inactive; Bcl-xL primary: 33; BCLXL inh confirm: inactive; MCL1 BIM confirm: 56

Screening data from PubChem BioAssay.
